# Screens from PubChem BioAssay.
# PLAP act = activators of human placental alkaline phosphatase; purified PLAP enzyme, luminescent substrate read-out; stronger effect = higher value; AID 696; activation fold at 20 µM; actives 1.2% (n = 96,000); in the data active = activation fold above about 2
# Target sequence (P05187 whole entry, looked up): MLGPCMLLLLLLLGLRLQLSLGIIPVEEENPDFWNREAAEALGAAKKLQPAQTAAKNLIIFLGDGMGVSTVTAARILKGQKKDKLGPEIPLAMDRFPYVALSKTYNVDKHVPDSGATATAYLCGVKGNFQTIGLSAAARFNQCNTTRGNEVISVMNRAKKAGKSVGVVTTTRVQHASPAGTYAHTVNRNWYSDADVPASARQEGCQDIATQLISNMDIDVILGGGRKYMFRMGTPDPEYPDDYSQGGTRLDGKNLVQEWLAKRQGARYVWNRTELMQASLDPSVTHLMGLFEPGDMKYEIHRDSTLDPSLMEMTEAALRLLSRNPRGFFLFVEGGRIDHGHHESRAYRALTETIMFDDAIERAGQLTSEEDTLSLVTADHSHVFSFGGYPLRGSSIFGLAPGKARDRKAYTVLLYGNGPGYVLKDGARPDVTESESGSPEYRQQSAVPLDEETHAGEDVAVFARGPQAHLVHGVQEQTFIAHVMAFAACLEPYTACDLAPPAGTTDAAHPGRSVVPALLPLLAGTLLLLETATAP
# CYP2C9 activ = increases human cytochrome P450 2C9 activity; recombinant CYP2C9, luciferin-H conversion, luminescence; stronger effect = higher value; factor 1 = untreated enzyme, 0 = blocked; P11712; activation factor at 5 µM; actives 1.4% (n = 96,000);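 active = activation factor of 2 or more for CYP2C9 at a 5 µM dose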
# CYP2C9 inh = human CYP2C9 inhibition; CYP2C9 Supersomes, luciferin-H conversion, luminescence; inhibition, % at 5 µM; actives 20% (n = 96,000);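 active = blocking of liver enzyme CYP2C9 beyond about 50% at 5 µM, limit read from the data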
# CYP2C19 inhib = blocks human cytochrome P450 2C19 | actives 21% (n = 96,000) | inhibition, % at 5 µM | CYP2C19 Supersomes, luciferin-H EGE luminescence, 30 min | P33261;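 active = CYP2C19 inhibition above a set limit at 5 µM in the primary screen, cut at about 50% in these data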
# CYP2C19 act = activators of human cytochrome P450 2C19. P33261. recombinant CYP2C19, luciferin-H EGE luminescence; stronger effect = higher value; 0 = fully inhibited enzyme, 1 = untreated enzyme. activation factor at 5 µM. 96,000 tested, under 10 active;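 active = activation factor of at least 2 at 5 µM in the primary screen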
# A number is an active result; – = inactive. The list is not random: actives were taken first. Their share in the collection is about 31%.
SMILES,PLAP act,CYP2C9 activ,CYP2C9 inh,CYP2C19 inhib,CYP2C19 act
COc1ccccc1CC(NC(C)=O)C(=O)N1CCN(C(=O)Nc2ccccc2Cl)CC1 (stereo unspecified),–,–,–,–,–
Cc1ccc2c(c1)C(c1ccc(F)cc1)N(C(=O)C1CC1)CC(=O)N2 (stereo unspecified),–,–,–,–,–
C=CCOC(=O)C1=C(C)NC(SCC(=O)NC(=O)OCC)=C(C#N)C1c1cccnc1 (stereo unspecified),–,–,91.9,87.3,–
O=C(NCC(c1cccs1)N1CCOCC1)c1ccc(Cl)s1 (stereo unspecified),–,–,54,72,–
CCCCN(C)C(=O)C(Cc1ccccc1)NS(=O)(=O)c1ccc2c(c1)c(=O)n(C)c(=O)n2C (stereo unspecified),–,–,–,–,–
O=C(Nc1ccccc1)N(CCN1CCOCC1)Cc1cccc(Cl)c1,–,–,84.4,79.4,–
CCN(C(=O)COc1ccccc1)c1nnc(-c2cccnc2)s1,–,–,–,–,–
Cc1[nH]nc2c1C(c1ccc(OC(=O)c3ccco3)cc1)C(C#N)=C(N)O2 (stereo unspecified),–,–,58,–,–
Cc1cc(NC(=O)CSc2c(C)[nH]c3ccccc23)no1,–,–,–,66,–
CC(Oc1ccccc1)C(=O)Nc1ccc(C(N)=O)cc1 (stereo unspecified),–,–,–,–,–
COC(=O)[C@@H](NC(=O)NC1CCCc2ccccc21)C(C)C (stereo partly specified),–,–,–,–,–
CCCCOC(=O)c1[nH]c2c(c1C)C(=O)CC(c1cc(OC)c(OC)c(OC)c1)C2 (stereo unspecified),–,–,63,–,–
Clc1ccccc1OCc1nc(-c2ccncc2)no1,–,–,98.4,97.8,–
Cc1ccc(NCc2nnc(SCC(=O)N(Cc3ccccc3)C(C)(C)C)o2)c(C)c1,–,–,–,–,–
OCc1ccccc1OCCOc1ccc(Cl)c2cccnc12,–,2.1,–,–,–
COc1ccc(CCNC(=O)c2ccc(NS(=O)(=O)c3c(C)noc3C)cc2)cc1OC,–,–,64,–,–
O=S(=O)(Nc1ccc(-n2cccc2)cc1)c1ccccc1,–,–,98,100,–
Cc1ccc(C(C(=O)NCc2ccco2)N(CCc2ccccc2)C(=O)Cn2nnc3ccccc32)o1 (stereo unspecified),–,–,–,–,–
CC1Oc2ccccc2N(Cc2ccccc2F)C1=O (stereo unspecified),–,–,67,90,–
O=C(NCc1ccco1)c1ccc2c(=O)n(Cc3ccco3)c(SCC(=O)N3CCCC3)nc2c1,–,–,63.7,–,–
N#CC(C(=O)c1ccco1)c1ccccn1 (stereo unspecified),–,–,–,–,–
NC(=O)C1(N2CCCCC2)CCN(C(=O)CSc2nc(C(F)(F)F)cc(=O)[nH]2)CC1,–,–,–,–,–
O=C(Nc1ccccc1)c1ccc(S(=O)(=O)N(CCO)CCO)cc1,–,–,–,–,–
CCOC(=O)Cc1ccc(NS(=O)(=O)c2ccc(SC)cc2)cc1,–,–,71.0,–,–
CCOc1ccc(-c2cc3nc(C4CCN(C(=O)OC(C)(C)C)CC4)c(C(=O)O)cn3n2)cc1,–,–,81,–,–
SMILES,PLAP act,CYP2C9 activ,CYP2C9 inh,CYP2C19 inhib,CYP2C19 act
CCC(=O)NS(=O)(=O)c1cccnc1Nc1ccc(Cl)cc1,–,–,96,–,–
Cc1ccc(-c2nc(C#N)c(NCc3ccco3)o2)cc1,–,–,58,–,–
CCOC(=O)Cc1csc(NC(=O)c2c(-c3c(F)cccc3Cl)noc2C)n1,–,–,70,51,–
CCCCc1c(C)c2ccc(OCC(C)=O)cc2oc1=O,–,–,–,–,–
Cc1n[nH]c(C)c1N=Nc1cc(Cl)ccc1Cl,–,–,–,–,–
CN1CCN(C(=O)c2ccc3c(c2)N(Cc2ccc(Cl)cc2)C(=O)c2ccccc2S3=O)CC1 (stereo unspecified),–,–,–,–,–
Cn1c(=O)c2c(ncn2CC(=O)Nc2nc3ccc(F)cc3s2)n(C)c1=O,–,–,59,–,–
COc1cc(C2C(C#N)=C(N)N(Nc3ccccc3)C3=C2C(=O)CC(C)(C)C3)ccc1OCc1cccc(F)c1 (stereo unspecified),–,–,95.9,67.6,–
CCOc1ccc(N2C(=O)/C(=C/c3cccs3)N(CC(=O)OC)C2=S)cc1,–,–,–,–,–
O=C(NN1C(=O)c2ccccc2NC1c1ccccn1)c1ccc(Br)cc1 (stereo unspecified),–,–,–,–,–
O=C(NCN1C(=O)C2C3C=CC(C3)C2C1=O)OC1CCCCC1 (stereo unspecified),–,–,–,–,–
CCCCCNC(=O)Cc1cc(=O)[nH]c(=O)[nH]1,–,–,–,–,–
Clc1ccc2c(c1)C(c1cccs1)=NNC(c1cccnc1)=N2,–,–,68,–,–
Cc1ccccc1C(=O)O/N=C1\CCS(=O)(=O)c2sccc21,–,–,–,–,–
CCc1ccc(-c2nn(-c3ccccc3)cc2C2SCC(=O)N2Cc2ccco2)cc1 (stereo unspecified),–,–,67.4,–,–
CCCN(Cc1cc2cc(C)ccc2[nH]c1=O)S(C)(=O)=O,–,–,73,88,–
CC1Cc2ccccc2N1C(=O)CCn1c(=O)oc2ccccc21 (stereo unspecified),–,–,77,94,–
Cc1c(C(=O)OCCOC(C)C)[nH]c2c1C(=O)CC(c1ccco1)C2 (stereo unspecified),–,–,75.0,–,–
CC1=CC(C)(C)N2C(=O)C3(N=C(N)NC(Nc4ccccc4)=N3)c3cc(C)cc1c32 (stereo unspecified),2.1,–,–,–,–
Cc1ccc(C(=O)N2CCSCC2)cc1,–,–,–,–,–
O=C(NC(C(=O)c1ccccc1)N1CCOCC1)c1ccccc1 (stereo unspecified),–,–,91,79,–
COc1cc(NC(=O)c2cccs2)c(C(=O)OCC(=O)NC(C)c2ccccc2)cc1OC (stereo unspecified),–,–,90,64,–
COC(=O)c1ccc(-c2ccco2)n1Cc1cccc(C)c1,–,–,81,60,–
Cc1ccc(-n2c(C)cc(/C=N/NC(=O)CN(c3ccc(C)cc3C)S(C)(=O)=O)c2C)cc1,–,–,–,–,–
Fc1ccc2nc3n(c2c1F)CCCCCC3,–,–,–,–,–
SMILES,PLAP act,CYP2C9 activ,CYP2C9 inh,CYP2C19 inhib,CYP2C19 act
CC(=O)Nc1ccc(SCC(=O)c2cc(C)n(CC(F)(F)F)c2C)cc1,–,–,58,93,–
CC(C)(C)Nc1nc(OCC(F)(F)F)nc(OCC(F)(F)F)n1,–,–,–,–,–
N#CC1=C(N)OC2=C(C(=O)CCC2)C12CCN(C(=O)OCc1ccccc1)CC2,–,–,65.8,98.6,–
CC(C)CNS(=O)(=O)c1ccc(S(=O)(=O)N2CCN(CCC#N)CC2)cc1,–,–,–,–,–
Cn1c(SCC(=O)N2CCOCC2)nnc1-c1cccc(NC(=O)c2ccccc2)c1,–,–,–,–,–
Cc1cc(C)n(-c2nc3ccccc3c(=O)n2OCc2ccc(Cl)cc2)n1,–,–,–,97.6,–
Cc1ccc(F)cc1NC(=O)C1CCN(c2cnccn2)CC1,–,–,–,–,–
CCO/C(C)=C1\C(=O)Nc2ccccc21,–,–,–,–,–
Cc1cc(NCCCN2CCOCC2)n2nc(C)c(-c3ccc(F)cc3)c2n1,–,–,–,–,–
S=C(c1ccc(N2CCOCC2)cc1)N1CCOCC1,–,–,–,–,–
Cc1ccc(-n2nnnc2SCn2nnc3ccccc3c2=O)cc1,–,–,–,–,–
O=C(c1ccccc1Cl)N1N=C(c2ccc(Br)cc2)CC1c1nc2ccccc2[nH]1 (stereo unspecified),–,–,67,50,–
Cc1ccccc1C(=O)Nc1cccc(NC(=O)Cn2cnc3c(=O)n(C)c(=O)n(C)c32)c1,–,–,59,–,–
Cc1nc(C(=O)Nc2cc(Cl)ccc2Cl)nn1-c1cc(OC(C)C)c(Cl)cc1Cl,–,–,87,–,–
CCCCCCC1CCC(C(=O)Nn2c(C)nc3ccccc3c2=O)CC1 (stereo unspecified),–,–,91,–,–
